We go through 16 molecules from article PMC5540273 (PLoS ONE, 2017).

What all share (conditions): concentration: 1 μM, replicates: in singlicate; n = 1
In experiment [1] the test system is TNNI3K.
Experiment [2] relates to T1, TRKA.
T1 construct: gene NTRK1

Experiment [3] concerns TRKB.
Experiment [4] deals with T2, TRKC.
T2 construct: gene NTRK3

In experiment [5] the test system is TRPM6.
Experiment [6] deals with TSSK1B.
The subject of experiment [7] is TSSK3.
The test system of experiment [8] is TTK.
Experiment [9] concerns TXK.
Experiment [10] has as its system TYK2(JH1domain-catalytic).
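Note: KINOMEscan kinase panel screen.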

In the case of `O=c1[nH]cc(-c2ccc(N3CCOCC3)cc2)c2sc(-c3cn[nH]c3)cc12` [GSK2276055], the “%Inh” value was 0% in experiment [1]; 0% in experiment [2]; 0% in experiment [3]; 0% in experiment [4]; 0% in [5]; 18% in experiment [6]. Moreover, the “%Inh” value in experiment [7] came to 13%; in experiment [8], 22%; in [9], 76%; in experiment [10], 23%.

As to `COc1cc(Nc2nccc(N3CCC(NC(=O)c4cc5ccccc5s4)C3)n2)cc(OC)c1OC` (stereo not shown) [GSK1379760], the “%Inh” value in experiment [1] was 0%; in experiment [2] it was 21%; in experiment [3] it was 0%; in experiment [4] it was 35%; in experiment [5], 17%; in [6], 0%. The “%Inh” value in experiment [7] was determined as 26%; in experiment [8] it was 0%; in experiment [9] it was 0%; in experiment [10] it was 28%.

Regarding `Cn1cc(-c2ccc3c(c2)CCN3C(=O)Cc2cccc(F)c2)c2c(N)ncnc21` [GSK2603358], the “%Inh” value in [1] stood at 0%; in [2], 34%; in experiment [3], 55%; in [4] it was 50%; in [5], 0%; in experiment [6], 5%. Also, the “%Inh” value in experiment [7] is recorded as 11%; in experiment [8] it was 67%; in [9] it was 25%; in experiment [10] it was 22%.

As to `COc1cc2c(cc1OCCN1CCNCC1)ncc1c3ccc(C#N)cc3[nH]c21`, the “%Inh” value came out at 0% in experiment [1]; 99.8% in experiment [2]; 94.1% in experiment [3]; 77% in experiment [4]; 100% in experiment [5]; 22% in experiment [6]. In addition, the “%Inh” value was found to be 15% in experiment [7], 0% in [8], 11% in experiment [9] and 50% in [10].

For `Cl.Cl.NCC(NC(=O)c1cc(-c2ccccc2)c(-c2ccnc3[nH]ccc23)s1)c1ccccc1` (stereo not shown) [GSK1321561], the “%Inh” value in experiment [1] was found to be 18%; in experiment [2] it was 58%; in [3], 26%; in [4] it was 6%; in experiment [5], 28%; in [6], 0%. Moreover, the “%Inh” value in experiment [7] stood at 18%; in [8], 0%; in experiment [9], 45%; in experiment [10], 20%.

Take `COCCOCCOc1cc2ncc3c4ccc(C#N)cc4[nH]c3c2cc1OC`: the “%Inh” value was determined as 9% in experiment [1]; 98% in [2]; 90% in [3]; 78% in experiment [4]; 0% in experiment [5]; 0% in experiment [6]. Also, the “%Inh” value in experiment [7] is reported as 0%; in experiment [8], 26%; in experiment [9], 4%; in experiment [10] it was 0%.

Take `COc1cccc(-c2ccc3c(NC(=O)C4CC4)n[nH]c3n2)c1` [SB-710903]: the “%Inh” value in [1] was 5%; in [2], 0%; in experiment [3] it was 66%; in experiment [4] it was 58%; in [5], 0%; in [6], 0%. Moreover, the “%Inh” value in experiment [7] worked out at 3%; in [8], 0%; in [9], 0%; in experiment [10] it was 52%.

Regarding `O=C(Nc1cccc(Oc2ccc3nc(NC(=O)C4CC4)cn3n2)c1)c1ccccc1C(F)(F)F`, the “%Inh” value is 4% in experiment [1]; 0% in experiment [2]; 0% in [3]; 0% in [4]; 0% in experiment [5]; 7% in experiment [6]. The “%Inh” value is on record as 0% in experiment [7], 26% in experiment [8], 17% in [9] and 5% in experiment [10].

Regarding `CCCCc1nn2ncccc2c1-c1ccnc(Nc2ccc(N3CCN(C)CC3)cc2)n1` [GW684941], the “%Inh” value in experiment [1] is on record as 41%; in [2], 88%; in experiment [3], 78%; in experiment [4], 66%; in experiment [5], 61%; in experiment [6], 9%. Besides, the “%Inh” value in experiment [7] was 7%; in experiment [8] it was 50%; in [9], 74%; in experiment [10], 44%.

On to `COc1ccc(-c2coc3ccc(-c4nnc(SCc5ccc(OC)c(C(F)(F)F)c5)o4)cc23)cc1`, for which the “%Inh” value in experiment [1] came to 0%; in experiment [2], 5%; in experiment [3], 10%; in experiment [4], 0%; in experiment [5] it was 1%; in experiment [6] it was 0%. Further, the “%Inh” value came to 0% in experiment [7], 1% in experiment [8], 0% in [9] and 27% in [10].

As to `C[C@@H](Oc1cc(-n2cnc3cc(-c4ccnc(NCCS(C)(=O)=O)c4)ccc32)sc1C(N)=O)c1ccccc1Cl` [GSK907232], the “%Inh” value amounted to 31% in [1]; 91% in experiment [2]; 39% in experiment [3]; 30% in experiment [4]; 0% in experiment [5]; 11% in [6]. For the same molecule, the “%Inh” value in experiment [7] is reported as 9%; in experiment [8] it was 0%; in experiment [9], 28%; in experiment [10], 12%.

Consider `Nc1n[nH]c2cnc(-c3ccccc3)cc12` [SB-642124], for which the “%Inh” value in [1] stood at 0%; in experiment [2], 0%; in [3] it was 28%; in [4], 20%; in experiment [5] it was 9%; in experiment [6], 30%. For the same molecule, the “%Inh” value in experiment [7] is reported as 12%; in [8] it was 0%; in experiment [9], 3%; in [10] it was 79%.

As for `COc1cccc(NC(=O)NC2CCN(c3ccnc(Nc4cc(OC)c(OC)c(OC)c4)n3)C2)c1` (stereo not shown) [GSK1379763], the “%Inh” value in experiment [1] was 0%; in experiment [2], 54%; in experiment [3], 63%; in experiment [4], 89%; in [5], 3%; in experiment [6] it was 3%. Further, the “%Inh” value in experiment [7] is recorded as 20%; in experiment [8], 5%; in experiment [9], 1%; in [10], 20%.

Turning to `Cl.c1ccc(-c2ccc3c(Nc4ccc5[nH]ncc5c4)ccnc3c2)nc1` [GW440137], the “%Inh” value in experiment [1] amounted to 0%; in [2], 0%; in [3], 16%; in experiment [4], 17%; in experiment [5], 25%; in experiment [6], 12%. Moreover, the “%Inh” value in experiment [7] stood at 7%; in experiment [8], 3%; in [9], 74%; in experiment [10] it was 14%.

With `Nc1ncc(-c2ccc3nccc(-c4ccncc4)c3c2)cc1S(=O)(=O)N1CCOCC1` [GSK1627798], the “%Inh” value was determined as 0% in experiment [1]; 90.2% in experiment [2]; 90.7% in experiment [3]; 74% in experiment [4]; 0% in experiment [5]; 0% in [6]. In addition, the “%Inh” value in experiment [7] is listed as 0%; in experiment [8], 8%; in experiment [9], 0%; in experiment [10] it was 0%.

Turning to `COc1cccc(C(=O)Nc2cccc(Oc3ccc4nc(NC(=O)C5CC5)cn4n3)c2)c1`, the “%Inh” value in experiment [1] is listed as 87%; in experiment [2], 0%; in experiment [3], 0%; in [4], 0%; in experiment [5], 17%; in experiment [6], 6%. Moreover, the “%Inh” value in experiment [7] turned out to be 0%; in experiment [8] it was 13%; in experiment [9], 37%; in experiment [10] it was 0%.
